PubChem BioAssay (NCI)
About 83,000 compounds went through this panel and 20% of them were active in at least one assay; those are over-represented in the sample as a whole.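 Each cell line was grown in a 96-well plate and treated with one concentration of compound for 48 hours. Values below 10 were considered active.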 A number with no mark means an inactive call. Calls of active or inactive are those of the source.

What was measured:
Assay in all cases: NCI-60 one-dose screen, 48 h (100 = growth as untreated, 0 = no growth, -100 = all killed)
[1] = system: T-47D breast; settings: 10 µM unless noted
[2] = system: BT-549 breast; settings: 10 µM unless noted
[3] = system: MDA-MB-435 melanoma; settings: 10 µM unless noted
[4] = system: SW-620 colon; settings: 10 µM unless noted
[5] = system: MCF7 breast; settings: 10 µM unless noted
[6] = system: HCT-116 colon; settings: 10 µM unless noted
[7] = system: KM12 colon; settings: 10 µM unless noted
[8] = system: HCC-2998 colon; settings: 10 µM

SMILES	growth [1]	growth [2]	growth [3]	growth [4]	growth [5]	growth [6]	growth [7]	growth [8]
Cc1cccc(Cl)c1NC(=O)c1cnc(Nc2cc(N3CCOCC3)cc(N3CCOCC3)c2)s1	0.787% (active)	56.3%	10.3%	82.2%	75%	11.5%	62.4%	
CC(=Nc1ccccc1)C1=C(O)C(Cc2ccc(O)cc2)NC1=O (stereo not given)	67.4%	15.2%	-8.69% (active)	15.6%	10%	3.3% (active)	-35.5% (active)	
CS(=O)(=O)N1CCc2c(-c3cnc(N)nc3)nc(N3CCOCC3)nc21	-37.2% (active)	-7.63% (active)	2.21% (active)	24.3%	6.89% (active)	20.4%	8.03% (active)	
COc1cc(-c2cc(-c3ccc(Nc4ccnc5cc(Cl)ccc45)cc3)nc(N3CCOCC3)n2)cc(OC)c1OC	12.8%	24.4%	-35% (active)	1.68% (active)	4.34% (active)	-63.3% (active)	25.2%	18.7%
CNC(=O)c1c(C)oc2cc(Oc3ncnc4cc(OC)c(OC)cc34)ccc12	94%	73.6%	114%	104%	97.6%	93.7%	102%	
Cn1cc(-c2[nH]c3cc(NC(=O)[C@H](N)C4CCCCC4)cc4c3c2C=NNC4=O)cn1	-9.81% (active)	-73.7% (active)	-33.9% (active)	-31.8% (active)	-12.1% (active)	-76% (active)	2.52% (active)	32.6%
Cc1c(CN2CCN(C(=O)[C@H](C)O)CC2)sc2c(N3CCOCC3)nc(-c3cnc(N)nc3)nc12	-38% (active)	-3.06% (active)	-9.11% (active)	7.94% (active)	1.68% (active)	5.47% (active)	6.74% (active)	
Cc1cc(N(CCNc2ccnc3cc(Cl)ccc23)Cc2cccs2)nc(Cl)n1	-34.3% (active)	-55.4% (active)	-1.48% (active)	2.77% (active)	5.64% (active)	-85% (active)	34%	
COc1cc(OC)c(C(=O)/C=C/c2cc3c(cc2OCc2ccccc2)OC(C)(C)CC3)cc1CC=C(C)C	42.3%	27.2%	35.9%	25.5%	28.8%	28.5%	42.4%	
COc1ccc2c(OCc3nnc4ccc(-c5ccccc5)nn34)ccnc2c1	71.1% [2.5 µM]	102% [2.5 µM]	103% [2.5 µM]	109% [2.5 µM]	93.4% [2.5 µM]	98.4% [2.5 µM]	94.3% [2.5 µM]	
CC(C)NC[C@@H](C(=O)N1CCN(c2ncnc3c2[C@H](C)C[C@H]3O)CC1)c1ccc(Cl)cc1	-9.42% (active)	25.2%	68.2%	71.4%	30.9%	61.4%	18.9%	
CCCCCCCC12Cc3ccccc3C1=Nc1c(c3ccccc3n1C)C2=O (stereo not given)	72.4%	108%	105%	97%	80.2%	73.9%	94.2%	
O=C(Nc1ccc(-c2ccnc(Nc3ccc(N4CCOCC4)cc3)n2)cc1)[C@@H]1CCCN1	56.1%	50.9%	57.7%	76.6%	58%	34.1%	35.6%	
ClCc1ccc(-c2ccc(Cn3cnc4nc(Cl)nc(Cl)c43)cc2)cc1	-10.5% (active)	-44.8% (active)	-19.5% (active)	-46.8% (active)	-42.4% (active)	-72.4% (active)	-63% (active)	
COc1cc(C2CC(c3ccc(Cl)cc3)=NN2c2ccc(Cl)cc2)cc(OC)c1OC (stereo not given)	86.1%	95.6%	93.3%	96.6%	89.5%	93.6%	96.5%	
COC1CCC(N2C(=O)CNc3ncc(-c4ccc(C(C)(C)O)nc4)nc32)CC1 (stereo not given)	-24% (active)	-8.77% (active)	-27.9% (active)	12%	3.23% (active)	11.4%	7.39% (active)	
COc1ccc(-c2cc3c(oc2=O)-c2ccccc2OC3OC(C)=O)cc1 (stereo not given)	68.5%	102%	110%	98.7%	89.6%	74%	111%	
Cc1nc(NC(=O)N2CCC[C@H]2C(N)=O)sc1-c1ccnc(C(C)(C)C(F)(F)F)c1	-34.7% (active)	50.2%	49.3%	41.7%	13.9%	26.4%	57.6%	
Cc1ccc(-c2nc3ccc(Cl)cn3c2NC2CCCCC2)o1	58.1%	105%	97.2%	82.9%	72.1%	56.1%	89.2%	
COc1ccc(Br)cc1NC(=O)Nc1cccc2c1ccn2Cc1ccnc(N)c1	6.9% (active)	51.1%	11.1%	19.4%	16.5%	16.8%	10.3%	
O=C1NC(=O)/C(=C/c2ccc3nccc(-c4ccncc4)c3c2)S1	-41.7% (active)	-36.7% (active)	-11% (active)	1.44% (active)	0.645% (active)	-38.6% (active)	1.44% (active)	
O=C1CSC(c2c(F)cccc2Cl)N1NC(=O)C(O)(c1ccccc1)c1ccccc1 (stereo not given)	93.3%	104%	104%	99.9%	110%	94.8%	108%	
CC(C)[C@@H](C)/C=C/[C@@H](C)[C@H]1CCC2=C3C=CC4=CC(=O)CC[C@]4(C)[C@H]3CC[C@@]21C	91.3%	102%	103%	109%	93.6%	93%	104%	
O=C(Nc1cccc(Cl)c1)Nc1ncc(CCNc2ncnc3ccsc23)s1	-16.9% (active)	0.164% (active)	12.5%	62.6%	11.8%	17.9%	11.4%	
COc1cnc2c(c1)C(=O)c1c-2n(CCCN2CCOCC2)c(=O)c2cc(Cl)ccc12	10%	43.6%	47.5%	21.3%	10.4%	8.51% (active)	32.7%	
C[C@@H]1COCCN1c1cc(C2([S@](C)(=N)=O)CC2)nc(-c2ccnc3[nH]ccc23)n1	21.4%	27.2%	31%	43.7%	14.4%	35.5%	21.4%	
CCCNC(=O)c1cn2ncnc(Nc3cc(C(=O)NC4CC4)ccc3C)c2c1C	65.3%	103%	89.9%	39%	83.6%	101%	99.6%	
COc1cc(-c2nc(C(=O)Nc3ccc(C)cc3)nn2-c2ccc(F)c(F)c2)cc(OC)c1OC	77.1%	100%	93.3%	110%	95.1%	95.7%	102%	
CCCC(=O)OCC1OC(n2cnc3c(=S)nc(N)[nH]c32)C(OC(=O)CCC)C1OC(=O)CCC (stereo not given)	33.4%	34.2%	36.3%	52%	17.8%	24.7%	41%	
